TcdB GH inh: TcdB glycohydrolase inhibitors, primary screen, biochemical, single point, plate reader; TcdB glycohydrolase enzymatic assay; Toxin B (Clostridioides difficile), P18177; inhibition, % at 9.99 µM; AID 652162, 2013; 0.24% of 350,000 active; in the data active = inhibition above about 10%
BH1578 lux ind: inducers of Vibrio cholerae quorum light production without autoinducers, primary screen, BH1578 luxS cqsA deficient, single point; V. cholerae BH1578 lux reporter, luminescence, 6 h; activation, % at 18.7 µM; 0.16% of 350,000 active; AID 588436, 2011; in the data active = activation mostly above about 9.7%, no sharp cut-off
VHR inh abs: VHR1 phosphatase inhibitors, primary screen, biochemical, absorbance, uHTS | recombinant VHR phosphatase, pNPP absorbance | inhibition, % at 13.3 µM | 0.52% of 290,000 active | AID 1654, 2009; in the data active = inhibition above about 50%
Mtb BioA inh: M. tuberculosis BioA enzyme inhibitors, primary screen, biochemical, plate reader, single point, HTS; inhibition, % at 9.99 µM; 7,8-diaminopelargonic acid synthase BioA (Mycobacterium tuberculosis); purified M. tuberculosis BioA enzyme; 0.096% of 360,000 active; in the data active = inhibition above about 40%
Y pestis TopoI: Yersinia pestis topoisomerase I inhibitors, primary screen, biochemical, cleavage product accumulation, plate reader, single point; DNA topoisomerase I (Yersinia pestis CO92); Y. pestis Topo-I cleavage product accumulation; activity, % at 10 µM; 0.064% of 360,000 active; in the data active = activity above about 50%, passing the limit was not always enough
* = called active by the depositor; i = inactive; x = no result given; ! = not active in a repeat. A selection: hits, their analogues and other compounds. The true share with any hit is near 0.73%.

SMILES | TcdB GH inh | BH1578 lux ind | VHR inh abs | Mtb BioA inh | Y pestis TopoI
C/C(=N\OCC(=O)N/N=C/c1ccccc1)c1cccs1 | x | -10 | 30 | 2 | 9
COc1ccc(CCNC(=O)c2cc(-c3ccncc3)nc3c(Cl)cccc23)cc1OC | 1 | -3 | 53* | x | 10
O=C(CSc1nc2ccccc2c(=O)n1-c1ccc(F)cc1)Nc1ccc(C(=O)O)cc1 | -2 | i | x | 0 | -3
CCOC(=O)/C(=N/Nc1ccc(Br)cc1)N1CC(C)OC(C)C1 (stereo not drawn) | 34* | x | x | x | 10
CCOc1ccccc1N1CCN(C(=O)C2c3ccccc3Oc3ccccc32)CC1 | x | i | 50* | x | 41
C/C(=N\NC(=O)c1ccccc1OCCOc1ccccc1)c1ccccc1F | 6 | 1 | x | 3 | -8
C[C@@H]1CCCCO[C@@H](CN(C)S(=O)(=O)c2ccccc2)[C@@H](C)CN([C@@H](C)CO)C(=O)c2cc(NC(=O)Nc3ccc4c(c3)OCO4)ccc2O1 | -1 | x | x | -1 | x
Cc1cc(C)n(CC(O)COc2ccccc2[N+](=O)[O-])n1 (stereo not drawn) | x | 0 | 56* | x | -2
COCC(=O)N(C)C[C@H]1Oc2cc(-c3cccnc3)ccc2S(=O)(=O)N([C@H](C)CO)C[C@H]1C | 0 | x | x | -2 | x
CN(C)c1ccc(NC(N)=S)cc1 | -34 | i | -2 | x | 1
Cn1cc(S(=O)(=O)CC(=O)N2CCCc3ccccc32)c2ccccc21 | 11* | -1 | 46 | 0 | 1
Cc1onc(-c2c(F)cccc2Cl)c1C(=O)Nc1nc2c(s1)CCCC2 | 2 | -3 | 26 | 1 | 13
COCc1cn(CC[C@H]2CC[C@@H](NC(=O)Nc3ccc(F)cc3)[C@H](CO)O2)nn1 | 0 | x | x | 1 | x
CCOC(=O)[C@@H]1[C@H]2COc3ccc(Br)cc3[C@@H]2N2C(=O)N(c3ccc(Br)cc3)C(=O)[C@]12C | 14*! | 0 | 13 | 17 | -3
Cc1ccc(NC2CCCN(C(=O)CN3C(=O)CSC3=O)C2)cc1C (stereo not drawn) | -1 | i | 53* | 4 | -3
CCn1c(SCC(=O)NNC(=O)Cc2ccccc2)nnc1-c1ccccc1 | x | 0 | 30 | 0 | 5
Cc1ccc(C(=O)Nc2scc(-c3ccccc3)c2C(=O)O)cc1 | 12* | i | x | 4 | 2
C[C@H]1CN([C@@H](C)CO)C(=O)Cc2cc(NC(=O)Nc3ccc4c(c3)OCO4)ccc2O[C@@H]1CN(C)S(=O)(=O)c1ccccc1 | 1 | x | x | x | x
Cc1cc(/C=C(\C#N)C(=O)Nc2ccccc2)c(C)n1-c1ccc2c(c1)OCO2 | 1 | -4 | -14 | 16 | 8
COc1ccc(OC(=O)COc2cc(C)ccc2C)cc1 | 2 | 0 | 16 | 0 | 5
COc1cccc(CN(C)C(=O)c2ccc(COc3ccc(Cl)cc3)cc2)c1OC | 0 | -5 | 58* | -3 | 17
C[C@H]1CN([C@@H](C)CO)C(=O)c2cc(NC(=O)CCN3CCOCC3)ccc2O[C@@H]1CN(C)CC1CCCCC1 | -1 | x | x | -2 | x
Cc1cc(C(=O)Nc2cc(Br)ccc2O)on1 | 0 | i | 53* | 1 | -1
COc1cccc(NC(=O)CCC2CCN(Cc3nccs3)CC2)c1 | 1 | x | 52* | 2 | -3
CCCn1c(N)c(C(=O)COC(=O)c2cccc(S(=O)(=O)N3CCOCC3)c2)c(=O)[nH]c1=O | 13* | i | x | 0 | 5
COc1ccc2[nH]c3c(=O)n(CCCN4CCOCC4)cnc3c2c1 | 3 | 0 | 13 | 6 | 35
O=C(COc1c(Br)cc(Br)c2cccnc12)N1CCc2ccccc2C1 | 2 | -3 | 19 | 2 | 57*
COCCNC(=O)c1cc2c(c(-c3cccc(C#CCN(C)C)c3)n1)[C@H](CCO)N(S(=O)C(C)(C)C)C2 (stereo partly drawn) | 10* | x | x | -2 | x
CC(C)(C)c1cc(Cl)c(O)c(NC(=S)NC(=O)c2cccnc2)c1 | 10* | i | 10 | x | -11
CCC1CCCCN1CCCNC(=O)c1ccc2c(c1)NC(=O)CS2 (stereo not drawn) | -1 | -1 | 56* | -1 | 2
